Results filed as inconclusive are left out.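 The calls were made as follows, unless noted: active = compounds whose dose series gives a full or clear partial fitted curve of increased nuclear translocation; inconclusive = weak partial curve or effect only at the top dose; inactive = no dose-dependent translocation response.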
system: not listed separately; assay: Stat Signaling Pathway (AID 446; active = well fitted curve in either direction with a large enough effect, not every such curve was filed as active;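 also: ME-180 cervical cancer cells given 40 pM IL-6 alongside compound; SIE-controlled beta-lactamase reporter measured as 460/530 nm FRET emission ratio; % is scaled to controls: 0 for no effect and ±100 for the full control effect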); settings: ME-180 SIE beta-lactamase reporter, IL-6 stimulated, 5 h; at 7.69 µM (top of the series) unless noted
In short: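 ME-180 SIE-bla cells; overnight plating; cpd + IL-6 40 pM, 5 h, 37 C; LiveBLAzer 2.5 h RT; 460/530 nm emission ratio. Normalized to 300 pM IL-6 and 125 nM JAK inhibitor controls.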

activity, negative = inhibition, inactive:
N#[N+]c1ccc(Nc2ccccc2)cc1 -16.1%, COc1cc(C2SCCCCCCCCCCSC(c3ccc(O)c(OC)c3)SCCCCCCCCCCS2)ccc1O (stereo not given) 9.48%, COc1cc(-c2[o+]c3cc(O)cc(O)c3cc2O)cc(O)c1O 0.423%, CO[C@@H]1/C=C\O[C@]2(C)Oc3c(C)c(O)c4c(O)c(cc(O)c4c3C2=O)NC(=O)/C(C)=C\C=C/[C@H](C)[C@@H](O)[C@H](C)[C@H](O)[C@H](C)[C@H](OC(C)=O)[C@@H]1C -1.99%, C[C@@]12CCC(=O)C=C1CC[C@H]1[C@@H]2[C@@H](O)C[C@]2(C)[C@@H]1CC[C@@]2(O)C(=O)CO 4.86%

biological target: Glucocorticoid receptor (Homo sapiens) (UniProt P04150); assay: GR-GFP Redistribution (AID 450); settings: U2OS GR-GFP nuclear translocation, laser cytometry, 2 h; also: potency is read from the fitted curve at half-maximal effect
Sequence (P04150 whole entry, looked up): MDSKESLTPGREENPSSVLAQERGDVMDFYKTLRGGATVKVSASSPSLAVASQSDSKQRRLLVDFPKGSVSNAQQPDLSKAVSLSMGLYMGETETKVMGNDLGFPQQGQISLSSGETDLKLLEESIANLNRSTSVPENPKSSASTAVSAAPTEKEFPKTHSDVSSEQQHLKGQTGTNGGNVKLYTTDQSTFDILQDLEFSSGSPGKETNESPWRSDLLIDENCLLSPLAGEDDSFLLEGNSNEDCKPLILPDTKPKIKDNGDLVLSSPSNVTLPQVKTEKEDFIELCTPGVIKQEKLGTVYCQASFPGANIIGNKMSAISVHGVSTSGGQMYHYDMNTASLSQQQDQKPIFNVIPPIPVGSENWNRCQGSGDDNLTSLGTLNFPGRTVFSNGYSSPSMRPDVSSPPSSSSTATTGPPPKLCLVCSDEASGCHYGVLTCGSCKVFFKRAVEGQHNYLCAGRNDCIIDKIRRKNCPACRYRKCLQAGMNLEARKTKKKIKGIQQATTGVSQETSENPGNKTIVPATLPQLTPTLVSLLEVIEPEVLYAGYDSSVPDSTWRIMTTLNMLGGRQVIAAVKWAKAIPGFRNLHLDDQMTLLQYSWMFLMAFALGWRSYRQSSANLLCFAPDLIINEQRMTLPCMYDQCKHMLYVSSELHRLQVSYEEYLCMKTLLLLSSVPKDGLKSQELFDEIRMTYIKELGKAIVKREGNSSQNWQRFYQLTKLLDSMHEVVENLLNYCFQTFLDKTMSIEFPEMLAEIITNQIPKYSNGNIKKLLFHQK

Potency, inactive:
CCC(=O)OCN1C(=O)C=CC1=O > 46 µM, CN(C)CCCN1c2ccccc2Sc2cnccc21 > 46 µM, Oc1ccc(Cn2c(-c3ccc(O)cc3)nc3ccccc32)cc1 > 46 µM, O=C(O)CCc1c2ccc(=O)c(O)c-2oc2c(O)c(O)ccc12 > 46 µM, O=c1c[n+](CCCC[n+]2cc(=O)o[nH]2)[nH]o1 > 46 µM, O=c1c2ccccc2sc2c(CO)ccc(NCCN3CCCCC3)c12 > 46 µM, c1ccc(NCCSc2nc3ccccc3s2)cc1 > 46 µM, Cc1cc(SCC(=O)c2ccc(Br)cc2)cc(C)[o+]1 > 46 µM, c1ccc([C@H](c2cccc3c2ccc2ccccc23)[C@H](c2ccccc2)c2cccc3c2ccc2ccccc23)cc1 > 46 µM, O=C(O)[C@@H](O)[C@@H](O)[C@@H](O)[C@@H](O)c1nc2ccccc2s1 > 46 µM, CC(C)NC[C@@H](O)c1ccc(O)c2ncccc12 > 46 µM, NCCSc1nc2ccccc2s1 > 46 µM, O=C(O)c1ccccc1-c1ccccc1C(=O)Nc1ccc2c(c1)Cc1cc(F)ccc1-2 > 46 µM, N/C(=N\O)c1cn([C@@H]2O[C@@H](CO)[C@H](O)[C@@H]2O)c2ncnc(NO)c12 > 46 µM, Cn1cnc([N+](=O)[O-])c1SCC(=O)O > 46 µM, ON(CCc1ccncc1)Cc1ccccc1 > 46 µM, Cc1cccc(C)c1NC(=O)Nc1ccc(S(N)(=O)=O)cc1 > 46 µM, C/C(C[n+]1ccccc1)=N\N=C(N)N > 46 µM, C[N+](C)(C)c1ncnc2c1ncn2[C@@H]1CCCCO1 > 46 µM, O=C(O)CSc1nc2ccccc2[nH]1 > 46 µM, Cc1nc2cnc(N3CCNCC3)nc2n(-c2ccccc2)c1=O > 9.22 µM, N[C@@](CCc1ccccc1)(C(=O)O)c1ccccc1 > 46 µM, COCCn1c(=O)c(-c2ccccc2)nc2cnc(Nc3ccccc3)nc21 > 9.22 µM, CC(=O)N[C@@H]1CONC1=O > 46 µM, O=C(O)CSc1ccn(Cc2ccccc2)c1 > 46 µM, COc1ccccc1CCn1c(=O)c(-c2ccc(F)cc2)nc2cncnc21 > 9.22 µM, CC(C)(N)CO[C@H]1C[C@H]2CC[C@@]1(C)C2(C)C > 46 µM, CC(C)(C)c1ccc(NS(=O)(=O)c2ccc(N)cc2)cc1 > 46 µM, O=C(O)c1nnsc1-c1csnn1 > 46 µM, COCCn1c(=O)c(-c2ccc(OC)cc2)nc2cnc(OC)nc21 > 9.22 µM, NC(N)=NC(N)=Nc1ccc(S(N)(=O)=O)cc1 > 46 µM, c1c[nH]c(CN2CCOCC2)n1 > 46 µM, CC(C)CSC[C@@H]1O[C@H](n2cnc3c(N)nccc32)[C@H](O)[C@@H]1O > 46 µM, CCNc1ncc2nc(C)c(=O)n(Cc3cccc(OC)c3)c2n1 > 9.22 µM, CC(=O)Nc1nc(NC(C)=O)c2[nH]c(CO)nc2n1 > 46 µM
